According to PubChem BioAssay (NCATS):
Where “and” joins values, the source holds several entries; their conditions need not be identical. Identical values can stand only once. Results filed as inconclusive are left out. Calls of active or inactive are those of the source. Unless noted, the call rests on the fitted dose curve; in most records, active means well fitted curve in the direction sought with a large enough effect; inconclusive means small, poorly fitted or top-dose-only effect, or another doubt; inactive means no such curve, though single readings can be large; an effect the other way counts as inactive or inconclusive.

Legend:
[1] = qHTS for differential inhibitors of proliferation of Plasmodium falciparum line 7G8 (AID 1815);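 further: parasite growth measured after three days of incubation; plate controls were vehicle wells for no effect and reference inhibitor wells for full effect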
[2] = qHTS for differential inhibitors of proliferation of Plasmodium falciparum line D10 (AID 1877);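 further: parasites grown with compound for 72 h before DNA staining; plate controls were vehicle wells for no effect and reference inhibitor wells for full effect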
[3] = qHTS for differential inhibitors of proliferation of Plasmodium falciparum line HB3 (AID 1886); settings: Potency: Plasmodium falciparum HB3 proliferation inhibition;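 further: parasites grown with compound for 72 h before SYBR Green readout; plate controls were vehicle for no effect and reference inhibitor for full effect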
[4] = target: Ferritin light chain (Equus caballus) (UniProt P02791); assay: qHTS Validation Assay for Identification of Novel General Anesthetics (AID 2323); further: series mostly up to about 77 µM; on the % scale 0 is the no-effect control and ±100 the full control effect
Ferritin light chain (Equus caballus), sequence (P02791 2-175 limits assumed): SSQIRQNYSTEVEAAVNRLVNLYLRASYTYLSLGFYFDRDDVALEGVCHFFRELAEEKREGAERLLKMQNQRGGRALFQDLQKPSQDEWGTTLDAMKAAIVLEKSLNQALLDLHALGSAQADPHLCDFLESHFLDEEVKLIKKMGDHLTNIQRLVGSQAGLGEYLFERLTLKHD
How it was run: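 Competitive displacement of profluorescent 1-aminoanthracene (1-AMA, 50% saturated solution in PBS) from 10 uM horse-spleen apoferritin. Compounds incubated 10 min at room temperature; fluorescence read at 380 nm excitation/535 nm emission, normalized to free 1-AMA and complex, fitted with four-parameter Hill equation.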

[5] = target: ATP-dependent DNA helicase Q1 (Homo sapiens) (UniProt P46063); assay: qHTS Validation Assay for Inhibitors of RecQ-Like Dna Helicase 1 (RECQ1) (AID 2353);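 further: plate controls were DMSO vehicle for no effect and enzyme-free control for full effect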
ATP-dependent DNA helicase Q1 (Homo sapiens), sequence (P46063 whole entry, looked up): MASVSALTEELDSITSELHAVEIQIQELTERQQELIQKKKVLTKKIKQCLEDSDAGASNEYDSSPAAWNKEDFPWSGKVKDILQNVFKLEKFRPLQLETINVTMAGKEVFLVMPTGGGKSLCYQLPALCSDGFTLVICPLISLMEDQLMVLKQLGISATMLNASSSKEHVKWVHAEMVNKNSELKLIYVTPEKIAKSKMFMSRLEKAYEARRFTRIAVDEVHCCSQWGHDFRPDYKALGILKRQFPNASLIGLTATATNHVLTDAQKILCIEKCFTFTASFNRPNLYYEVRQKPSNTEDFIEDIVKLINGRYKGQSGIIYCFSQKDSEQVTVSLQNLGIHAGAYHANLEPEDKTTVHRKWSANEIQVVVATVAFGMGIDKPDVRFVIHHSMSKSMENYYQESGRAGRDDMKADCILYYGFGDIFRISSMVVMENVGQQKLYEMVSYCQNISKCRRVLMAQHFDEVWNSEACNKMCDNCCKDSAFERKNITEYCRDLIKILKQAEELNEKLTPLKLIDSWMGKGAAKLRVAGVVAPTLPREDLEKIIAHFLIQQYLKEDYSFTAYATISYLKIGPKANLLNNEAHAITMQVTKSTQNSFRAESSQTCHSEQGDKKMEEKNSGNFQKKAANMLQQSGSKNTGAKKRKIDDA
How it was run: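 RECQ1T1 50 nM; forked duplex (20 bp + 30-nt ss tails) 200 nM, ATP 2 mM final; pH 8.0, 2 mM MgCl2, 2.5 ug/ml poly(dI-dC); 15 min compound preincubation; discontinuous kinetic read over 2 h at RT.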

[6] = Validation screen for small molecules that induce DNA re-replication in MCF 10A normal breast cells (AID 463097); further: 0% is about no effect; nearly all actives have a fitted effect of over 60% in size
How it was run: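 Readout: Hoechst nuclear fluorescence intensity, 405 ex / 500-530 em, by scanning plate imager; re-replication scored as increase in nuclei with elevated DNA content. Cells exposed to compound 48 hr, 37 C, 5% CO2 beforehand.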

[7] = Quantitative high throughput screen for delayed death inhibitors of the malarial parasite plastid, 96 hour incubation (AID 488745);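 further: luciferase-expressing P. falciparum in erythrocytes at 2% hematocrit and 0.1% parasitemia; series mostly up to about 29 µM; on the % scale 0 is the no-effect control and ±100 the full control effect; nearly all actives have a fitted effect of over 70% in size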
How it was run: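 Readout is firefly luciferase luminescence from an integrated reporter in P. falciparum; lower signal marks inhibited growth. Cultures at 2% hematocrit and 0.1% parasitemia were treated with compound across two generations (96 h, 37 C, 5% CO2).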

[8] = Quantitative high throughput screen for delayed death inhibitors of the malarial parasite plastid, 48 hour incubation (AID 488752); further: on the % scale 0 is the no-effect control and ±100 the full control effect; nearly all actives have a fitted effect of over 65% in size
How it was run: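 First, compound was pinned into RPMI 1640 medium containing 0.5% Albumax. Next, reporter-parasite-infected erythrocytes were added to 2% hematocrit and 0.1% parasitemia. After 48 h at 37 C under 5% CO2, luciferase detection reagent was added and luminescence read.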

[9] = target: M-phase phosphoprotein 8 (Homo sapiens) (UniProt Q99549); assay: qHTS Validation Assay for Inhibitors for MPP8 Chromodomain Interactions with Methylated Histone Tails (AID 488949); further: potency means the concentration at half of the fitted maximal effect; nearly all actives have a fitted effect of over 55% in size
M-phase phosphoprotein 8 (Homo sapiens), sequence (Q99549 whole entry, looked up): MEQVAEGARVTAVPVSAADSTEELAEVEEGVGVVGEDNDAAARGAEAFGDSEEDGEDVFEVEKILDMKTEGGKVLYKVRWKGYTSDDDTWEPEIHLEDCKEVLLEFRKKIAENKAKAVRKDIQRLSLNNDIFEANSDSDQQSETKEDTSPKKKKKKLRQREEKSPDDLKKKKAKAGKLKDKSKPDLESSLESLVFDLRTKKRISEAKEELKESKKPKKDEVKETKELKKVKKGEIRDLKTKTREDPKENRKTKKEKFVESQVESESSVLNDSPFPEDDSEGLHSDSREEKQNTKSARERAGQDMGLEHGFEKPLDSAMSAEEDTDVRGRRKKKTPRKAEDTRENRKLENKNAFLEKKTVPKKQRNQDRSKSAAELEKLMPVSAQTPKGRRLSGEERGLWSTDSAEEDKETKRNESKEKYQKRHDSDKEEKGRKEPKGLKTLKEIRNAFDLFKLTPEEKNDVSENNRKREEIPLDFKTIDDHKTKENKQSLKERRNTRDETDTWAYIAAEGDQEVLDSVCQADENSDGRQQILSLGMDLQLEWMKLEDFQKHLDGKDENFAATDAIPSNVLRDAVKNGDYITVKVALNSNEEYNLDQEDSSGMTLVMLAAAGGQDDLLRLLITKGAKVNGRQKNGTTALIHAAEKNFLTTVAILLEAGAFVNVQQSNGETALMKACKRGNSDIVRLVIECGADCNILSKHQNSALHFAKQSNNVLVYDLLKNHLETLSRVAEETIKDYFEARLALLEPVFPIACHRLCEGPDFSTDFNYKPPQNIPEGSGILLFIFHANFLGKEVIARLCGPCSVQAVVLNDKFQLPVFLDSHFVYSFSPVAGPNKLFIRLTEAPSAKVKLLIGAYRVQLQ
How it was run: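 MPP8 (50 nM) was preincubated with biotinylated H3(1-18)K9me3 peptide (50 nM) in PBS pH 7.4, 0.01% Tween-20 for 30 min at room temperature, then with compounds for 30 min; binding was detected by AlphaScreen.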

[10] = target: Transient receptor potential cation channel subfamily V member 1 (Homo sapiens) (UniProt Q8NER1); assay: HTS Assay for Compounds that Act as Enhancers of the Vanilloid Receptor 1 (AID 488979); further: 0% is about no effect
Transient receptor potential cation channel subfamily V member 1 (Homo sapiens), sequence (Q8NER1 whole entry, looked up): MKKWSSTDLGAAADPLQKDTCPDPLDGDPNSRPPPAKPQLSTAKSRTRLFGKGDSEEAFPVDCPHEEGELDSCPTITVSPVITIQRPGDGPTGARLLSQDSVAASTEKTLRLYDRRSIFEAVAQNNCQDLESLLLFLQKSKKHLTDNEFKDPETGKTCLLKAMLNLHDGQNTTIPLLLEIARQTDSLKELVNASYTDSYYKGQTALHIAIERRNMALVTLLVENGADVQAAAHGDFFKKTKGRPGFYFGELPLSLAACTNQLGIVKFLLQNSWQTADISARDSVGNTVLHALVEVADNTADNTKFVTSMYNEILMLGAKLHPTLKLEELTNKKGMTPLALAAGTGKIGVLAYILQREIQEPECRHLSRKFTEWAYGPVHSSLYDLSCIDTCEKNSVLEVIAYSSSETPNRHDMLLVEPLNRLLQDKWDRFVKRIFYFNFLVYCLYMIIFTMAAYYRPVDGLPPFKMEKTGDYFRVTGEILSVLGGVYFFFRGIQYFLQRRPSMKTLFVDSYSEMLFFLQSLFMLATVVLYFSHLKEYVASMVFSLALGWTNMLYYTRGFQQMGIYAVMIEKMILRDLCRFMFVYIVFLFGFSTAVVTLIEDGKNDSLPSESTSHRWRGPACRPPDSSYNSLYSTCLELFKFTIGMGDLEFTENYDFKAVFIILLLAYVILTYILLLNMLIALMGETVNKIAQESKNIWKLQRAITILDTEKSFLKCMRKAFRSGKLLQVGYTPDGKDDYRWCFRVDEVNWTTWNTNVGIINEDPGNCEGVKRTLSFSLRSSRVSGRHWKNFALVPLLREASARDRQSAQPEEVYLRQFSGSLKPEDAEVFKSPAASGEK
How it was run: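 TRPV1 cells loaded with Fluo-8 calcium dye; compound added and Ca2+ signal (ex 480/em 520 nm) followed 3 min, then capsaicin at EC20 added and read 2 more min to detect enhancement.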

[11] = target: Thyrotropin receptor (Homo sapiens) (UniProt P16473); assay: qHTS Assay for Antagonists of the Thyroid Stimulating Hormone Receptor (AID 488980); further: series mostly up to about 58 µM; 0% is about no effect
Thyrotropin receptor (Homo sapiens), sequence (P16473 whole entry, looked up): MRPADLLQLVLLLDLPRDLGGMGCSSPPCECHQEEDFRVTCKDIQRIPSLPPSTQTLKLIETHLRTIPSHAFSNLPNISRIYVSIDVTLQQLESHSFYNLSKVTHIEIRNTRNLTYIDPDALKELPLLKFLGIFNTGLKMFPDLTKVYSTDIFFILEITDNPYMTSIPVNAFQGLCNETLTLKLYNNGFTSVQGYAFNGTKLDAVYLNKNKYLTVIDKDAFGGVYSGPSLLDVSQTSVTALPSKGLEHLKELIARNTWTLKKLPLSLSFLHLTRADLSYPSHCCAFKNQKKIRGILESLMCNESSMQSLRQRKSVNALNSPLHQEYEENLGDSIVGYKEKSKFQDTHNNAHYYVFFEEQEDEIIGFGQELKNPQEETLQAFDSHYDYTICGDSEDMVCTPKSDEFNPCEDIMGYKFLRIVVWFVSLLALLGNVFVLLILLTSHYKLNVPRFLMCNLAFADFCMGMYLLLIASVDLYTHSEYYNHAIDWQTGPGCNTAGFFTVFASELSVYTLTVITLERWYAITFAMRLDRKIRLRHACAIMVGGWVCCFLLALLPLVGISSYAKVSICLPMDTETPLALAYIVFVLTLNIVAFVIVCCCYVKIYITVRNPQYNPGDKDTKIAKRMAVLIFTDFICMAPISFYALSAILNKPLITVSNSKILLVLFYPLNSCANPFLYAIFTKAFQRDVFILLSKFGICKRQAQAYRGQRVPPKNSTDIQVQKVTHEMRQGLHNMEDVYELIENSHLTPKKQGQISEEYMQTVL
How it was run: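 HEK293 cells transfected with human TSHR, suspended in HEPES-buffered HBSS with 70 uM RO 20-1724, were treated with compounds plus TSH at EC80 (4 nM final). cAMP was measured by competitive HTRF (cryptate anti-cAMP antibody, cAMP-d2 acceptor).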

[12] = target: Tyrosyl-DNA phosphodiesterase 1 (Homo sapiens) (UniProt Q9NUW8); assay: Confirmation Assay for Inhibitors of Tyrosyl-DNA Phosphodiesterase (TDP1) (AID 489007); settings: recombinant human TDP1 enzymatic activity, dose-response; further: potency means the concentration at half of the fitted maximal effect; nearly all actives have a fitted effect of over 40% in size
Tyrosyl-DNA phosphodiesterase 1 (Homo sapiens), sequence (Q9NUW8 whole entry, looked up): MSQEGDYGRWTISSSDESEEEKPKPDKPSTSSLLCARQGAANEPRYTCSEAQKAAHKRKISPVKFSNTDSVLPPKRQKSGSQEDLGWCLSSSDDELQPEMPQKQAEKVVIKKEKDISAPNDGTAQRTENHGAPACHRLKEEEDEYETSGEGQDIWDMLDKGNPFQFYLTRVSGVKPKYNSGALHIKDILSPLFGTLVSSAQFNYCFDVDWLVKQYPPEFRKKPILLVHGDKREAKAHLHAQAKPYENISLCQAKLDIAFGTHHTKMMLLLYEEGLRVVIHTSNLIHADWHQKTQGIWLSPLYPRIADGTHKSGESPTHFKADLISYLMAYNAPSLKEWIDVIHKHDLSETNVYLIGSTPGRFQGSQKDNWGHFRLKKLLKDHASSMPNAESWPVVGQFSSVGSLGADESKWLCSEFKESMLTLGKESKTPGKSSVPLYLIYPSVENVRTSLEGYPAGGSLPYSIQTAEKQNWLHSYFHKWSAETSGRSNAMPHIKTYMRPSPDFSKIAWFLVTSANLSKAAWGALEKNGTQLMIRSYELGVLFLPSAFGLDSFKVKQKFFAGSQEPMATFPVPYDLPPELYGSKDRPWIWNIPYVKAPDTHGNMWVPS
How it was run: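 Compounds are preincubated 15 min at room temperature with 1 nM recombinant human Tdp1. The reaction starts on adding 15 nM FITC-phosphotyrosine DNA substrate, runs 5 min, and is detected by AlphaScreen beads after 10 min.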

[13] = target: Thyrotropin-releasing hormone receptor (Homo sapiens) (UniProt P34981); assay: qHTS for Small Molecule Agonists and Allosteric Enhancers of Human TRH Receptor: Validation Screen for Agonists (AID 493127;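 active means calcium activation more than 3 SD above the typical response in the agonist read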;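 further: intracellular calcium rise by fluo-8 fluorescence before TRH EC20 addition; 0% is about no effect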); settings: TRH receptor agonist cell assay; at 2 µM; active compounds read high
How it was run: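 Compounds are added by online pintool to dye-loaded TRHR cells while fluorescence is recorded every second. A rise in calcium signal during the agonist read marks activation; a later 10 nM TRH addition (EC20) serves the separate enhancer mode.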

[14] = target: Galactokinase (Homo sapiens) (UniProt P51570); assay: qHTS Validation Assay for Inhibitors of Human Galactokinase (GALK) (AID 493189); further: 0% is about no effect
How it was run: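 GALK (5 nM) with 35 uM ATP and 100 uM galactose in HEPES pH8.0, MgCl2, NaCl, DTT, BSA; 1 h at room temperature. Residual ATP read by Kinase-Glo Plus luminescence after 10 min.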

[15] = Validation screen for small molecules that induce DNA re-replication in SW480 colon adenocarcinoma cells (AID 504364); further: 0% is about no effect
How it was run: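 Image-based qHTS: compounds were incubated with SW480 cells for 48 hr, nuclei stained with Hoechst, and per-nucleus fluorescence intensity scanned to flag cells with excess DNA content.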

[16] = target: Ubiquitin carboxyl-terminal hydrolase 1 (Homo sapiens) (UniProt O94782); assay: Inhibitors of USP1/UAF1: Pilot qHTS (AID 504865); further: potency means the concentration at half of the fitted maximal effect; nearly all actives have a fitted effect of over 35% in size
Ubiquitin carboxyl-terminal hydrolase 1 (Homo sapiens), sequence (O94782 whole entry, looked up): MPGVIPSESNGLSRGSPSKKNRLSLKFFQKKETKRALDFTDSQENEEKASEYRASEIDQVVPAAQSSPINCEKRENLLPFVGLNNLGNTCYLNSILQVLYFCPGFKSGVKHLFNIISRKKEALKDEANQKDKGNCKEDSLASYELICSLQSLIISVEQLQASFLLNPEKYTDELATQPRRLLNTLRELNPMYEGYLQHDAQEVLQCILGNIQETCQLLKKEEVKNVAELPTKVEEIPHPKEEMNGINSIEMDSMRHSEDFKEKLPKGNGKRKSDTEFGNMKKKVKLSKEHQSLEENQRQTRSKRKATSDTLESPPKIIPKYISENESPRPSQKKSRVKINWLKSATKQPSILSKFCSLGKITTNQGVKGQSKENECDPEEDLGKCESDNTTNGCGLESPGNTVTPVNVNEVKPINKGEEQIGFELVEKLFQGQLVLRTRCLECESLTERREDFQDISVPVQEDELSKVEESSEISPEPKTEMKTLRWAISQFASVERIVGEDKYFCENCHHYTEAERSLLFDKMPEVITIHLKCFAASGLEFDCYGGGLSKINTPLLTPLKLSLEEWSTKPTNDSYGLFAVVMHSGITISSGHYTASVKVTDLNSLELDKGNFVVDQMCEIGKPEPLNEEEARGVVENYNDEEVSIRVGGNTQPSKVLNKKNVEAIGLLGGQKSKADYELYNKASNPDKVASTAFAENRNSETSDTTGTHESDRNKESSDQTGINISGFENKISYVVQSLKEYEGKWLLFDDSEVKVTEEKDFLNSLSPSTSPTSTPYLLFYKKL
How it was run: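 USP1/UAF1 complex (1nM) preincubated with compound 15 min at room temperature, then Ub-Rho substrate (150nM final) added. Fluorescence read kinetically at 480/540 nm, 6 reads every 60 seconds. Buffer: 50mM HEPES pH 7.8, 0.5mM EDTA, 0.1 mg/ml BSA, 1mM TCEP, 0.01% Tween-20.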

[17] = target: DNA dC->dU-editing enzyme APOBEC-3G (Homo sapiens) (UniProt Q9HC16); assay: qHTS for inhibitors of Vif-A3G interactions: Validation (AID 588379); further: 0% is about no effect
How it was run: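 Yellow fluorescence (Ex 488, Em 500-530) of Vif-coexpressing HeLa A3G-eYFP cells, scanned by Acumen cytometer, reports blocked A3G degradation. Cells plated at 700/well overnight at 37 deg C before compound addition, then a further overnight compound incubation at 37 deg C.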

[18] = Confirmatory screen GU Rhodamine qHTS for Zika virus inhibitors qHTS (AID 1347157); further: potency means the concentration at half of the fitted maximal effect; nearly all actives have a fitted effect of over 70% in size
How it was run: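 Buffer 10 mM Tris-HCl pH 8.0, 0.01% Tween 20. Unlinked protease 25 nM; compound preincubation 15 min, RT, protected from light. Substrate Rhod110, 1.5 microM; ~15% conversion in 15 min.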

[19] = Confirmatory screen NINDS Rhodamine qHTS for Zika virus inhibitors (AID 1347161); further: potency means the concentration at half of the fitted maximal effect; nearly all actives have a fitted effect of over 60% in size
How it was run: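 Purified NS2B-NS3 protease with the NS2B hydrophilic domain joined by a flexible linker (25 nM) in 10 mM Tris-HCl pH 8.0, 0.01% Tween 20, preincubated 15 min at RT with compound; Rhodamine110 peptide substrate 1.5 µM; fluorescence change over 15 min; 4-parameter Hill fit.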

[20] = test system: Zika virus NS2B-NS3 protease (linked); assay: 384 well plate NINDS AMC confirmatory qHTS for Zika virus inhibitors (AID 1347163); further: potency means the concentration at half of the fitted maximal effect; nearly all actives have a fitted effect of over 50% in size
How it was run: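 Fluorescence at 355/460 nm was read after 25 minutes of cleavage of 30 microM Ac-VKTGKR-AMC at room temperature, in the dark. Before substrate addition, compounds (up to 1 mM final) sat ~15 minutes with 5, 30 or 60 nM linked protease. Signals were normalized to no-enzyme and no-inhibitor wells.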

[21] = test system: Zika virus NS2B-NS3 protease (linked construct); assay: 384 well plate NINDS Rhodamine confirmatory qHTS for Zika virus inhibitors (AID 1347164);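 further: fluorescence from protease cleavage of Ac-LKRR-rhodamine 110 substrate; potency means the concentration at half of the fitted maximal effect; nearly all actives have a fitted effect of over 65% in size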
How it was run: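 Linked protease at a final 5 nM, 30 nM or 60 nM was preincubated ~15 min with compounds, then given 10 microM Ac-LKRR-Rhodamine 110. Fluorescence (ex 485/em 538 nm) after 25 min in the dark at room temperature.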

[22] = Tertiary RLuc qRT-PCR qHTS assay for Zika virus inhibitors (AID 1347169); further: top concentration of the series differs between compounds; on the % scale 0 is the no-effect control and ±100 the full control effect; nearly all actives have a fitted effect of over 55% in size
How it was run: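 Vero cells (1,000 per well) plated overnight at 37 degrees C, treated with compound in DMSO, then infected with recombinant ZIKV-RLuc (Cambodian) at MOI 1-2 for 48-72 hrs. Live-cell Renilla luciferase substrate added; luminescence read after 1-1.5 hrs.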

O=C(Nc1cc(C(=O)Nc2ccc(S(=O)(=O)O)cc2S(=O)(=O)O)cc(C(=O)Nc2ccc(S(=O)(=O)O)cc2S(=O)(=O)O)c1)Nc1cc(C(=O)Nc2ccc(S(=O)(=O)O)cc2S(=O)(=O)O)cc(C(=O)Nc2ccc(S(=O)(=O)O)cc2S(=O)(=O)O)c1
active: Potency [9] 6.31 µM | Potency [12] 316 nM and 1.26 µM | Potency [16] 1 µM | Potency [18] 2.24 µM and 4.47 µM | Potency [19] 2.24 µM and 2 µM | Potency [20] 8.91 µM and 7.08 µM | Potency [21] 3.55 µM and 3.16 µM
inactive: Potency [1] | Potency [2] | Potency [3] | outcome [4] | Potency [5] | Potency [6] | Potency [7] | Potency [8] | outcome [10] | outcome [11] | activation [13] 0.312% | outcome [14] | outcome [15] | Potency [17] | Potency [22]
